This is a sample that favours compounds with a hit; in the whole collection about 2.3% have one here.
M1 ag: human M1 muscarinic receptor agonism; CHO-K1 hM1, Fluo-8 calcium fluorescence, agonist mode; 0% DMSO, 100% acetylcholine EC100; activation, % at 3 µM; 360,000 tested, 0.33% active; AID 588814;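 active = activation above the run's mean compound activation plus 3 SD, cut at about 16% in these data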;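 also: peak over basal fluorescence ratio within a 140 s kinetic read after compound addition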
Target sequence (P11229 whole entry, looked up): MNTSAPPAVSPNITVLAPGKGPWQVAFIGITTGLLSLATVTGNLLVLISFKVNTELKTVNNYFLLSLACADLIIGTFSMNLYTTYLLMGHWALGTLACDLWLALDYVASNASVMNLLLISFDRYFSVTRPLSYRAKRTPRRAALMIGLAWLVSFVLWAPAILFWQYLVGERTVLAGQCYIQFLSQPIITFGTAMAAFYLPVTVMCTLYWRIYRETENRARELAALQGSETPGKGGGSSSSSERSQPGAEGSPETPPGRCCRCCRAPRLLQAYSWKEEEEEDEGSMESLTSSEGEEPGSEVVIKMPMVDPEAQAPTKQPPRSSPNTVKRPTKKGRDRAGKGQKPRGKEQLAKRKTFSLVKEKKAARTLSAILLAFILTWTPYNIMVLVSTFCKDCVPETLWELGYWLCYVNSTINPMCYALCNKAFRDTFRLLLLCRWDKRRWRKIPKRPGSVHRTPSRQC
M1 PAM: potentiates human M1 receptor response to acetylcholine | CHO-K1 hM1, Fluo-8 calcium fluorescence, ACh EC20; 0% = ACh EC20, 100% = maximal ACh | activation, % at 3 µM | 360,000 tested, 0.088% active; in the data active = activation above about 19%, passing the limit was not always enough
M1 ag parental: nonselective activator or artifact in parental CHO-K1 cells; Fluo-8 calcium fluorescence; scaled to maximal ATP response, vehicle zero; 360,000 tested, 0.48% active; AID 602248; activation, % at 3 µM; in the data active = activation above about 15%;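 also: untransfected CHO-K1 host cells lacking M1 receptor as counterscreen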
CHO-K1 Ca antag: nonselective inhibitor or artifact in parental CHO-K1 cells | ATP-induced calcium, Fluo-8 fluorescence | 360,000 tested, 0.6% active | inhibition, % at 3 µM;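 active = inhibition above a per-plate cutoff, the plate's mean sample inhibition plus 3 SD, cut at about 24% in these data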;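 also: 0% = DMSO plus EC80 ATP and 100% = DMSO alone without ATP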
CHO-K1 Ca PAM: nonselective activator or artifact in parental CHO-K1 calcium assay; ATP EC20, Fluo-8 calcium fluorescence; 0% at ATP EC20, 100% at ATP max; activation, % at 3 µM; 360,000 tested, 0.02% active;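 active = activation above the run cutoff, the mean activation of all test compounds plus 3 SD, cut at about 40% in these data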;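 also: peak over basal fluorescence ratio in a 140 s read after ATP addition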
M1 antag: blocks human M1 muscarinic receptor. CHO-K1 hM1, Fluo-8 calcium fluorescence, ACh EC80 antagonist. inhibition, % at 3 µM. 360,000 tested, 1.3% active;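 active = percent inhibition above its own plate's cutoff, namely the mean of that plate's compound wells plus 3 SD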;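 also: peak over basal fluorescence ratio during 140 s after agonist addition; 0% = ACh EC80 plus DMSO and 100% = DMSO alone without agonist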
* = called active by the depositor; nt = no result given; ! = not confirmed by another sample.

SMILES	M1 ag	M1 PAM	M1 ag parental	CHO-K1 Ca antag	CHO-K1 Ca PAM	M1 antag
C[C@]12CC[C@@H](O)CC1=CC(=O)C1C2CC[C@]2(C)C(=O)CCC12 (stereo partly drawn)	-5	5	1	-18	20	-14
C[N+]1(C)C2CCC1CC(OC(=O)c1ccccc1)C2 (stereo not drawn)	-8	-9	0	8	-15	12
O=C(Cc1ccccc1)N1CCN(Cc2ccc([N+](=O)[O-])cc2)CC1	-5	-11	0	15	-13	17
CCCc1cc(=O)oc2cc(OCC(=O)N3CCC(C(=O)O)(c4ccccc4)CC3)ccc12	-2	7	0	25*	-2	-12
O=c1cc(C(F)(F)F)c2cc3c4c(c2o1)CCCN4CCC3	120*	-24	89*	59*	-9	67*
COC(=O)C1=C(c2ccc(F)cc2F)C[C@@H]2CC[C@H]1N2C(=O)NCCCOC(C)C	-8	9	1	-11	24	-5
CC(C)Oc1cccc(C(=O)C2CCCN(Cc3ccon3)C2)c1 (stereo not drawn)	-7	0	19*	-4	-4	3
O=C1NC(=O)C(CCc2ccncc2)(CCc2ccncc2)C(=O)N1CCc1ccccc1	-7	7	17*	10	7	1
Clc1ccccc1CNC1CN2CCC1CC2 (stereo not drawn)	-10	-20	0	1	7	39*
C[N+](C)(C)CCc1ccc(O)cc1	35*	0	1	-2	15	-7
Cc1nc2ccccc2c(=O)n1-c1cc([N+](=O)[O-])cc([N+](=O)[O-])c1	0	3	2	-8	-2	-11
COC(=O)C(O)(c1ccc(NC(=O)NC2CCCCC2)cc1)C(F)(F)F (stereo not drawn)	-7	-3	1	9	-2	3
COc1ccc(CNC(=O)CCC(=O)N2C[C@H]3C[C@H](C2)c2cccc(=O)n2C3)cc1OC	-1	10	-1	16	-4	-13
OC(c1cccc(Cl)c1)(c1cccc(Cl)c1)C1CN2CCC1CC2 (stereo not drawn)	-9	-31	6	4	8	99*
Cc1ccc(C)c(NP(=O)(Oc2ccccc2)Oc2ccccc2)c1	-2	-10	8	18	4	36*
O=S(=O)(NC1CN2CCC1CC2)c1ccc(Cl)cc1 (stereo not drawn)	-12	-19	1	-8	-11	25*
Clc1ccc2c(c1)C(c1ccccc1Cl)=NCc1nnc(N3CCN(CCSc4ccccc4)CC3)n1-2	1	8	0	-9	17	-3
CC(=O)C1C(N2CC2)CC2C3CCC4=CC(=O)CCC4(C)C3CCC21C (stereo not drawn)	-8	1	0	-9	2	-14
CCC[N+]12CCC(CC1)C(C(O)(c1ccccc1)c1ccccc1)C2 (stereo not drawn)	-9	-24	0	-7	4	60*
CCOC(=O)[C@]12Cc3ccc(C)cc3[C@H]1N(C1CCCCC1)C(=O)c1cc(OC)ccc12	nt	nt	2	1	14	nt
COc1ccc(-c2nn(CCC#N)cc2C(=O)Nc2cccc([N+](=O)[O-])c2)cc1OC	0	-8	2	-3	11	6
CCOP(=S)(OCC)Oc1cc(C)oc(=O)c1Cl	-2	8	1	-15	15	5
Nc1cc(N2CCNCC2)ccc1[N+](=O)[O-]	-8	10	1	-8	18	-17
O=C(Nc1ccccc1Cl)OC1CN2CCC1CC2 (stereo not drawn)	-4	-22	5	-8	15	54*
COC(=O)C1=C(c2ccc(F)cc2OCc2ccccc2)C[C@@H]2CC[C@H]1N2C	-8	-11	5	-13	8	13
SMILES	M1 ag	M1 PAM	M1 ag parental	CHO-K1 Ca antag	CHO-K1 Ca PAM	M1 antag
N/C(=N\[N+](=O)[O-])N1CCN(C(=O)c2ccccn2)CC1	-4	3	0	0	-3	3
Cc1[nH]c2ccccc2c1CCCNC1CCCCC1	-5	-2	0	20	-14	-1
CCOP(=O)(OCC)C1(C(=O)O)CCCC1	-2	0	5	-7	15	17
CCN(CC)P(=O)(c1n(CC)cc[n+]1CC)N(CC)CC	-2	5	-1	32*	-16	0
C[n+]1c(-c2ccccc2)cc(CCCCc2cc(-c3ccccc3)[n+](C)c(-c3ccccc3)c2)cc1-c1ccccc1	-5	-19	0	-6	-1	55*
CC(CC(C#N)(c1ccccc1)c1ccccc1)N1CCOCC1 (stereo not drawn)	-9	-30	-1	-10	11	99*
O=c1[nH]c2ccccc2n1C1CCN(CCCC(c2ccc(F)cc2)c2ccc(F)cc2)CC1	21*	-10	0	14	-13	7
Cc1ccc2c(c1)C1C[N+](C)(CC(=O)c3ccc(Cl)cc3Cl)CCC1N2C(=O)c1ccc(F)cc1 (stereo not drawn)	-6	-19	3	-13	-15	34*
CC(C)(C)n1nnnc1C(CCc1ccccc1)N1CCC2(CC1)C(=O)NCN2c1ccccc1 (stereo not drawn)	4	-1	1	-24	23	-33
CN(C(=O)Cc1ccc2c(c1)OCO2)C1CCCN(Cc2ccccc2F)C1 (stereo not drawn)	-7	-27	1	0	13	46*
CCOc1ccc(-c2c(C)n(-c3ccc(OCC)cc3)c3[n+]2CCCCC3)cc1	0	-10	12	40*	-15	30
CC(C)(C)n1nnnc1C(C1CC1)N1CCC2(CC1)C(=O)NCN2c1ccccc1 (stereo not drawn)	-2	9	1	5	16	0
CC(=O)O[C@H]1CC[C@@]2(C)[C@H](C1)C(=O)C[C@H]1[C@@H]3CC[C@@H]4[C@@H](CN5C[C@@H](C)CC[C@H]5[C@@]4(C)O)[C@@H]3C[C@@H]12	-12	-33	1	23	-12	100*
COC(=O)C1C(C(=O)O)C2(Cl)C(Cl)=C(Cl)C1(Cl)C2(Cl)Cl (stereo not drawn)	-1	2	0	-21	32	-2
CC(C)N1C(=O)NC(=O)C2(Cc3cc([N+](=O)[O-])ccc3N(C)C2c2ccccc2)C1=O (stereo not drawn)	-3	3	25*	-4	20	0
CCOP(=S)(OCC)Oc1cc(C)oc(=O)c1	-2	29*	1	-3	-2	1
COC1=CC(=O)OC(/C=C/c2ccccc2)C1 (stereo not drawn)	-1	-3	0	46*	-9	-21
COC(=O)C1=C(c2ccc(OCc3ccccc3)cc2)C[C@@H]2CC[C@H]1N2C	-10	-28	2	-11	21	34*
